# Inconclusive results are not listed. Entries that show only a call come without a potency. Calls of active or inactive are those of the source. The call rests on the fitted dose curve; in most records, active means well fitted curve in the direction sought with a large enough effect; inconclusive means small, poorly fitted or top-dose-only effect, or another doubt; inactive means no such curve, though single readings can be large; an effect the other way counts as inactive or inconclusive.
# Experiments:
# [1] = target: Glutathione peroxidase 1 (Homo sapiens) (UniProt P07203); experiment: Primary qHTS Assay for Inhibitors of Recombinant Selenoprotein Glutathione Peroxidase 1 (GPX1) (AID 1845191); settings: recombinant GPX1, GR-coupled NADPH fluorescence, 15 min; series mostly up to 48.8 µM; further: nearly all actives have a fitted effect of over 65% in size
# Glutathione peroxidase 1 (Homo sapiens), sequence (P07203 whole entry, looked up): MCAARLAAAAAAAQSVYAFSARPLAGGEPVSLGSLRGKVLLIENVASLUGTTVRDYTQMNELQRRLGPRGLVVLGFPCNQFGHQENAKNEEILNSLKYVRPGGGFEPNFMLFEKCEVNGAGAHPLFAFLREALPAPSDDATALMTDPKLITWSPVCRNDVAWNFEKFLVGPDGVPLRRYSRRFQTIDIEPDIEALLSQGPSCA
# How it was run: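 GR-coupled assay: compounds preincubated 30 min at room temperature with GPX1, then reaction started with CHP; final 10 nM GPX1, 1 mM GSH, 0.5 mM CHP, 0.5 mM NADPH, 100 nM GR, 0.01% BSA, pH 7.5 Tris buffer. NADPH fluorescence (340/450 nm) read at 0 and 15 min.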
# [2] = target: Phospholipid hydroperoxide glutathione peroxidase GPX4 (Homo sapiens) (UniProt P36969); experiment: Primary qHTS Assay for Inhibitors of Recombinant Selenoprotein Glutathione Peroxidase 4 (GPX4) (AID 1845192); settings: recombinant GPX4, GR-coupled NADPH fluorescence, 15 min; series mostly up to 50 µM; further: nearly all actives have a fitted effect of over 65% in size
# Phospholipid hydroperoxide glutathione peroxidase GPX4 (Homo sapiens), sequence (P36969 whole entry, looked up): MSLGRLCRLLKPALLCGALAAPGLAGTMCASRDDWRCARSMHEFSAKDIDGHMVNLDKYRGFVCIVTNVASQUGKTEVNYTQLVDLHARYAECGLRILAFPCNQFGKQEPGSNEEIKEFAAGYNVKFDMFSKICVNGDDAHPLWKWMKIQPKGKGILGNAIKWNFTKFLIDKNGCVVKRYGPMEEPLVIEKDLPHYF
# How it was run: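 GR-coupled assay: recombinant GPX4 preincubated 30 min with compound at room temperature; final 200 nM GPX4, 1 mM GSH, 0.5 mM cumene hydroperoxide, 0.5 mM NADPH, 100 nM GR, 0.01% BSA, pH 7.5 Tris. NADPH fluorescence (340/450 nm) read at 0 and 15 min.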
# [3] = target: Luciferin 4-monooxygenase (Photinus pyralis) (UniProt P08659); experiment: Primary firefly luciferase (FLuc) qHTS assay for identification of artifact compounds. (AID 1845220); settings: purified firefly luciferase, luminescence, 5 min; series mostly up to 54.1 µM; further: nearly all actives have a fitted effect of over 60% in size
# How it was run: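 Enzymatic FLuc inhibition assay: compounds pre-exposed to luciferin/ATP (10 uM each) for 15 min, then purified P. pyralis enzyme at 10 nM added. Read-out: luminescence at 5 min.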
# [4] = Primary fluorescence-based thiol-reactive (MSTI) qHTS assay for identification of artifact compounds. (AID 1845221); settings: MSTI thiol-reactivity probe, 1 h; series mostly up to 53.8 µM; further: nearly all actives have a fitted effect of over 65% in size; further: potency means the concentration at half of the fitted maximal effect
# How it was run: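 MSTI probe at 4 uM final in 2% DMSO/PBS pH 7.4; compounds, 1 h at room temperature in dark. Fluorescence Ex/Em 525/598 nm, normalised to Acetyl-MSTI and MSTI, fitted to 4-parameter Hill.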
# [5] = tested on: Nanoluciferase (engineered Oplophorus gracilirostris luciferase); experiment: Primary Nanoluciferase (NLuc) qHTS assay for identification of artifact compounds. (AID 1845222); settings: NLuc-conditioned medium, Nano-Glo luminescence, 5 min; series mostly up to 54.1 µM;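 further: NLuc secreted into diluted conditioned medium of S16 cells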
# How it was run: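 S16 cell supernatant NLuc, 1:55; cpds qHTS; 15 min RT dark; Nano-Glo substrate 1:100, 5 min; luminescence; Hill fit of % inhibition.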
Compound,Potency [1],Potency [2],Potency [3],Potency [4],Potency [5]
COC(=O)CC1OC(C)C2=C(O)c3c(O)cccc3C(=O)C23OC13 (stereo not given),inactive,inactive,inactive,3.29 µM (active),inactive
C=C1CC[C@@H]2[C@](C)(CO)[C@H](O)CC[C@@]2(C)[C@@H]1C/C=C1/C(=O)OCC1OC(=O)/C(=C/CO)C(O)C[C@@H]1C(=C)CC[C@@H]2[C@](C)(CO)[C@H](O)CC[C@]21C (stereo not given in full),inactive,inactive,inactive,inactive,inactive
CCN(CC)CCCS(=O)(=O)N[C@H](CCc1ccccc1)c1nc(Cc2ccc(Br)cc2)no1,inactive,inactive,inactive,inactive,inactive

# — PubChem BioAssay (NCATS)
